The list is not random: actives were taken first. Their share in the collection is about 4.1%.
hgDAF-12 ag – agonists of H. glycines DAF-12 nuclear receptor; 370,000 tested, 1.8% active; HEK293 GAL4-hgDAF12 UAS-luciferase reporter, agonist luminescence; normalized to butyrate control; activation, % at 6.8 µM;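 active = activation above a cutoff set at the mean of all screened compounds plus 3 SD, cut at about 10% in these data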
DAX1 inh-1 – DAX1 (NR0B1) inhibition, primary screen; 370,000 tested, 1.1% active; inhibition, % at 6.8 µM; HEK293T StAR-luciferase reporter, SF-1/DAX-1 repression relief; AID 652010;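 active = inhibition above the mean over all tested compounds plus 3 SD, cut at about 3.6% in these data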;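 note: higher inhibition means more luminescence from relief of DAX-1 repression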
hcDAF-12 act – H. contortus DAF-12 activation, primary screen | AID 652067 | 370,000 tested, 1.4% active | HEK293 hcDAF-12 lit1-tk-luc reporter, luminescence; 0% DMSO, 100% Δ7-dafachronic acid | activation, % at 6.8 µM;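 active = activation above the mean of all tested compounds plus 3 SD, cut at about 5.5% in these data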
DAX1 inh-2 – inhibits human nuclear receptor DAX1; P51843; 340,000 tested, 0.99% active; HEK293 Gal4-DAX1 luciferase reporter, luminescence; AID 504766; inhibition, % at 6.75 µM;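 active = inhibition above the mean over all tested compounds plus 3 SD, cut at about 4.2% in these data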;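 note: inhibition shows as a rise in luminescence from relieved DAX1 repression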
Target sequence (P51843 207-470 limits assumed): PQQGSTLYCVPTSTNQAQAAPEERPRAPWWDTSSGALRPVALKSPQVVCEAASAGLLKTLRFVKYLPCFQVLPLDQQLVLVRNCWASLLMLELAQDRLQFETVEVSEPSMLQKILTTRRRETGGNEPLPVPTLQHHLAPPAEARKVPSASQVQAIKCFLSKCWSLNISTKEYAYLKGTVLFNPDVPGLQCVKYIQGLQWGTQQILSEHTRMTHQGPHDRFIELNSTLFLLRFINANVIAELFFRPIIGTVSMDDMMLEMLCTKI
ssDAF12 agonist – activators of S. stercoralis DAF-12 nuclear receptor. 370,000 tested, 1% active. HEK293 ssDAF-12/GRIP1 lit1-tk-luc reporter, luminescence; % of 3 µM dafachronic acid response. activation, % at 6.8 µM;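 active = activation above the mean over all tested compounds plus 3 SD, cut at about 0.9% in these data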
Of the large screens only hits and unclear results are named; the others gave an inactive call.

COCCCNc1ccn2nc(-c3cc(OC)c(OC)c(OC)c3)cc2n1	none (no result: DAX1 inh-2)
CCNC(=S)Nc1ccc(NC(=O)c2ccccc2O)cc1	ssDAF12 agonist 1.6
CC1(C(=O)NS(=O)(=O)c2ccccc2Cl)CCN1C(=O)C/C=C/c1ccccc1 (centres undefined)	hgDAF-12 ag 12 (no result: DAX1 inh-2)
c1ccc(SCCCCNC2CCCC2)cc1	ssDAF12 agonist 1.7
Cc1ccc(CCNC(=O)C2CC(c3ccccc3[N+](=O)[O-])=NO2)cc1 (centres undefined)	none
COC(=O)C1=C(C)N(Cc2cccc(C(F)(F)F)c2)C(=NCc2cc(OC)c(OC)c(OC)c2)NC1CCc1ccccc1 (centres undefined)	none (no result: DAX1 inh-2)
COc1ccc(C2C3=C(CC(C)(C)CC3=O)Nc3c2c(=O)[nH]c(=O)n3Cc2ccccc2)cc1OC (centres undefined)	none
COC(=O)c1ccc2nc(-c3ccccc3)c(Cc3cccc(Cl)c3)n2c1	ssDAF12 agonist 1.2 (no result: DAX1 inh-2)
CCN(CC)CCCn1c2c(c(SCC(=O)Nc3cc(C)cc(C)c3)nc1=O)CCC2	DAX1 inh-1 4.4
CCN1C(=S)SC(=O)C1=C1C=C(C)N(Cc2ccco2)C(C)=C1	hgDAF-12 ag 12, hcDAF-12 act 6.5
CCOC(=O)[C@]12CCCC=C1N(Cc1ccc(OC)cc1)C(=O)[C@@H]2CC(=O)N1CCN(C(=O)C2CC2)CC1	ssDAF12 agonist 1.8 (no result: DAX1 inh-2)
COc1ccc(N2CCOCC2)c(NC(=O)c2cccs2)c1	none
Clc1cccc(Cc2c(-c3ccco3)nc3ccc(Br)cn23)c1	ssDAF12 agonist 1.9 (no result: DAX1 inh-2)
COC(=O)N/N=C\C=C\c1ccc2c(c1)OCO2	none
Cc1nc(SCC(=O)NC(=O)NCCC(C)C)c2c(-c3cccs3)csc2n1	ssDAF12 agonist 2.1
CCN(CC)CCn1c(NC(=O)c2ccc(Cl)cc2)nc2ccccc21	hcDAF-12 act 5.7, ssDAF12 agonist 1.0
Cc1cccc2sc(NC(=O)c3ccc(Cl)s3)nc12	ssDAF12 agonist 1.1
COc1ccc(CN2CCNC(=O)C2CC(=O)N(C)C2CCOCC2)cc1OC (centres undefined)	none
Clc1ccc(-c2nc3ccccc3nc2-c2ccccc2)cc1	hcDAF-12 act 6.1
COc1cc(N)c(Cl)cc1NC(=O)c1ccccc1	none
C=C(CO)C1Cc2cc(C(C)=O)ccc2O1 (centres undefined)	DAX1 inh-2 4.3
CCCCc1ccc2nc(NC(=O)c3ccc(Br)o3)sc2c1	hgDAF-12 ag 11 (no result: DAX1 inh-1, DAX1 inh-2)
CCOC(=O)c1[nH]c2ccccc2c1NC(=O)CC	hcDAF-12 act 6.1
O=C(CCCC(=O)c1ccc(F)cc1)c1ccc(F)cc1	DAX1 inh-2 4.8
Cc1noc(/C=C/Nc2ccc(F)cc2F)c1[N+](=O)[O-]	hgDAF-12 ag 12
CCn1cc(C(=O)N2CCN(c3ccc(F)cc3)CC2)c2cc(OC)c(OC)cc2c1=O	none
O=C(CSC1CC(=O)N(c2ccc(C(=O)O)cc2)C1=O)Nc1ccc(Cl)cc1 (centres undefined)	DAX1 inh-2 6.5
CN(C)CCNC(=O)c1cccc2ccc(-c3ccc(-c4ccccc4)cc3)nc12	ssDAF12 agonist 1.2
CCCCc1nc2cc(C(=O)N3CCCC3)ccc2o1	DAX1 inh-1 4.0
CCn1nnc(NC(=O)c2ccccc2Br)n1	ssDAF12 agonist 1.0
CCCn1nnc(NC(=O)c2ccccc2Br)n1	none
Cc1ccc(NC(=O)N2CCCCCC2)cc1	DAX1 inh-1 3.9
CC(C)Oc1cccc(C2NC(=O)c3ccccc3O2)c1 (centres undefined)	DAX1 inh-2 4.7
CCn1cc(/C=N/O)c(C)n1	none
CCCN1CCN(CCCNC(=O)CN2C(=O)COc3ccc(C(C)(C)C)cc32)CC1	none
COC(=O)Cn1c(=NC(=O)C2CC2)sc2c(C)cc(C)cc21	none
COc1cccc(C(=O)Nc2ccc(-c3nnc(-c4ccco4)o3)cc2)c1	none
CCOC(=O)N1CCN(C(=O)c2cc(-c3ccc(OCC)cc3)nc3ccccc23)CC1	hgDAF-12 ag 12
Cc1c(C(=O)c2ccccc2)oc2ccc3ccccc3c12	DAX1 inh-2 6.6
CSc1nc2c(C)c(C)c(C)c(C)c2[nH]1	DAX1 inh-2 5.1
CCCCCCN1C[C@H](n2cc(C3CC3)nn2)[C@@H](O)C[C@@H]1c1ccccc1	none
O=C(N(c1ccccn1)c1ccccn1)C12CC3CC(CC(Cl)(C3)C1)C2	hcDAF-12 act 6.2
Cc1c(/C=C(\CC(=O)O)c2nc3ccccc3s2)cc(C#N)n1C	hcDAF-12 act 5.6
CCCS(=O)(=O)NC(=O)C1(C)CCN1C(=O)Cc1ccc(Cl)cc1Cl (centres undefined)	none (no result: DAX1 inh-2)
CC(OC(=O)CCC(=O)c1cccs1)C(=O)Nc1ccccc1[N+](=O)[O-] (centres undefined)	none
Cc1ccc(-c2csc3nc(-c4ccncc4)[nH]c(=O)c23)cc1	none
Cc1ccc(CNC(=O)CCCOc2cc(=O)n(C)c3ccccc23)o1	DAX1 inh-2 6.4
Cc1ccc(C(=O)CC(=O)c2cc(Cl)ccc2O)cc1	ssDAF12 agonist 1.1
NC(=O)c1c(NC(=O)Cn2nc(C(=O)O)c3ccccc3c2=O)sc2c1CCCC2	hgDAF-12 ag 13
COc1ccc(CCNc2nc3ccccc3n3cnnc23)cc1OC	none
COCCN1C[C@@H](CO)O[C@@H](n2cnc3c(NC4CCC4)ncnc32)C1	none (no result: DAX1 inh-2)
S=C(Nc1ccccc1)Nc1ccc(Br)cc1	DAX1 inh-2 5.7
CCC1(c2ccc(F)cc2)NC(=O)N(CC(=O)Nc2ccc3c(c2)OCCO3)C1=O (centres undefined)	none
O=C(Nc1ccc(F)cc1)C1COc2ccccc2O1 (centres undefined)	none
C/C(=N\NC(=O)c1cc(C)[nH]n1)c1ccc(-c2ccccc2)cc1	none
O=C(c1cc2c([nH]c1=O)CCCC2)N1CCc2c([nH]c3ccccc23)C1c1ccccc1F (centres undefined)	none
Brc1ccc(-c2noc(CCc3ccccc3)n2)cc1	DAX1 inh-2 4.7
Cc1ccc([C@H]2C[C@]34CN(Cc5ccccc5)S(=O)(=O)[C@H]3C[C@H]2O4)cc1	none (no result: DAX1 inh-2)
O=c1c2cc(Br)ccc2nc(-c2ccc(Cl)cc2)n1O	none
COc1cc2c(cc1NC(=O)CSc1ccccn1)oc1ccccc12	hcDAF-12 act 6.5
Cc1ccc2nc(NC(=O)c3ccc(Cl)s3)sc2c1	DAX1 inh-1 4.0, DAX1 inh-2 9.8
Clc1ccccc1-c1nc(N/N=C/c2cccnc2)c2ccccc2n1	none
CC(OC(=O)c1nccnc1N)C(=O)Nc1ccc(S(=O)(=O)N2CCCC2)cc1 (centres undefined)	DAX1 inh-2 4.6
Cc1cccc(NC(=S)NNC(=O)c2ccco2)c1	none
COc1ccc(C)cc1NC(=O)C1COc2ccccc2O1 (centres undefined)	DAX1 inh-1 4.2
N#Cc1c(F)cccc1NCCCn1ccnc1	DAX1 inh-2 4.6
COC(=O)[C@H](C)NC(=O)[C@@H]1CC=C[C@@H]2CCN(CCc3ccccc3)C(=O)[C@@H]21	none (no result: DAX1 inh-1, DAX1 inh-2)

Bioassay records deposited in PubChem by The Scripps Research Institute Molecular Screening Center.
